Legend:
[1] = target: High affinity nerve growth factor receptor (Homo sapiens) (UniProt P04629); settings: at 1 µM;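 further: each value is the mean percent inhibition of TRKA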
[2] = target: BDNF/NT-3 growth factors receptor (Homo sapiens) (UniProt Q16620); settings: at 0.1 µM
[3] = target: BDNF/NT-3 growth factors receptor (Homo sapiens) (UniProt Q16620); settings: at 1 µM
[4] = target: NT-3 growth factor receptor (Homo sapiens) (UniProt Q16288); settings: at 0.1 µM
[5] = target: NT-3 growth factor receptor (Homo sapiens) (UniProt Q16288); settings: at 1 µM
[6] = target: T1, Tyrosine-protein kinase TXK (Homo sapiens) (UniProt P42681); settings: at 0.1 µM
T1 sequence (whole entry): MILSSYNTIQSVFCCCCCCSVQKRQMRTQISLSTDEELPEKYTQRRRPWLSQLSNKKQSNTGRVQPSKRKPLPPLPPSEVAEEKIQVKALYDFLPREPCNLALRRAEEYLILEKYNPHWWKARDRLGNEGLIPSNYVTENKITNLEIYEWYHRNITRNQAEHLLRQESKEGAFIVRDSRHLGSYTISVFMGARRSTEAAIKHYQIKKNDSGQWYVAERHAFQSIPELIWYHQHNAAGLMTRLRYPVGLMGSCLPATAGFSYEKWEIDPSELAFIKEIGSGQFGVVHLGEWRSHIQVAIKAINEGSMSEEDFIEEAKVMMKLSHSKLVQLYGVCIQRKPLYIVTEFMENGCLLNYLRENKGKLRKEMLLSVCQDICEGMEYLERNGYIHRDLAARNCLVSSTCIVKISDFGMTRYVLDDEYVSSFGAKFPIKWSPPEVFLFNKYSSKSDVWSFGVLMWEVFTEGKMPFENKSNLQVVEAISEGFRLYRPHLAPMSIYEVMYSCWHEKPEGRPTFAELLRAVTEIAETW

[7] = target: T1, Tyrosine-protein kinase TXK (Homo sapiens); settings: at 1 µM
[8] = target: Non-receptor tyrosine-protein kinase TYK2 (Homo sapiens) (UniProt P29597); settings: at 0.1 µM;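 further: each value is a mean of the inhibition readings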
[9] = target: T2, Dual specificity protein kinase TTK (Homo sapiens) (UniProt P33981); settings: at 1 µM;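 further: reported figures are mean TTK inhibition at 1 µM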
T2 sequence (whole entry): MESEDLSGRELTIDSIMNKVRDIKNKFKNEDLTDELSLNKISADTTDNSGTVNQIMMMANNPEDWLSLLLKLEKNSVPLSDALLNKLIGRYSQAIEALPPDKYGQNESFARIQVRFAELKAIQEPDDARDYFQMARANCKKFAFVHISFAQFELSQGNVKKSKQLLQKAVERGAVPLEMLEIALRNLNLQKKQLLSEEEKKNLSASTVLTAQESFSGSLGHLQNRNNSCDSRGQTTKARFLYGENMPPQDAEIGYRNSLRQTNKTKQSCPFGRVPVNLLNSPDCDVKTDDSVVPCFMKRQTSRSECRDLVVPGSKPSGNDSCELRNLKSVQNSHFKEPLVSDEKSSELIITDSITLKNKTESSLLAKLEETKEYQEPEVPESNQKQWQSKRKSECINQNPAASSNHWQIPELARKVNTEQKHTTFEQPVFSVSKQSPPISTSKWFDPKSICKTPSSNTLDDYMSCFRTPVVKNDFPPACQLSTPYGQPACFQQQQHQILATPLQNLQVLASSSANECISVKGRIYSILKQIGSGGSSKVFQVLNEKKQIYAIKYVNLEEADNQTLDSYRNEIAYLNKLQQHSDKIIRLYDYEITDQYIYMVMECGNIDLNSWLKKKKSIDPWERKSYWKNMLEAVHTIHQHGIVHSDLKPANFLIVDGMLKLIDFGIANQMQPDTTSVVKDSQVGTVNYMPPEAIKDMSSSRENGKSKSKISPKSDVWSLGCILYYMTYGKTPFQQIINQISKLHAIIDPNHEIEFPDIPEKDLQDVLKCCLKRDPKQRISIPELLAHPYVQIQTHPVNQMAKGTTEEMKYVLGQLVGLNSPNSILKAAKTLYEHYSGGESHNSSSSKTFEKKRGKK

[10] = target: T3, Aurora kinase A (Homo sapiens) (UniProt O14965); settings: at 0.1 µM
T3 sequence (whole entry): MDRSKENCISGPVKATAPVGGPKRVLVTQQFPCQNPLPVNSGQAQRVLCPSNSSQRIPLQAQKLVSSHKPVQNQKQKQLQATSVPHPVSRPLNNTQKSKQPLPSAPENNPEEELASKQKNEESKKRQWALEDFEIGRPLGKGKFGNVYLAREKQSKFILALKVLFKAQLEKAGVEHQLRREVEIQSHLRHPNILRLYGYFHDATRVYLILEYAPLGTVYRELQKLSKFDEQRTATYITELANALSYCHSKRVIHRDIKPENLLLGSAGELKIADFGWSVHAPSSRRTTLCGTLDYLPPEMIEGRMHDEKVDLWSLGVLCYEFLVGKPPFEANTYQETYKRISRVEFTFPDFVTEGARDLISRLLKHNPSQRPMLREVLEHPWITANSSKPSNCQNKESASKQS

[11] = target: T3, Aurora kinase A (Homo sapiens); settings: at 1 µM
[12] = target: Aurora kinase B (Homo sapiens) (UniProt Q96GD4); settings: at 0.1 µM
[13] = target: Aurora kinase B (Homo sapiens) (UniProt Q96GD4); settings: at 1 µM
[14] = target: T4, Aurora kinase C (Homo sapiens) (UniProt Q9UQB9); settings: at 0.1 µM
T4 sequence (whole entry): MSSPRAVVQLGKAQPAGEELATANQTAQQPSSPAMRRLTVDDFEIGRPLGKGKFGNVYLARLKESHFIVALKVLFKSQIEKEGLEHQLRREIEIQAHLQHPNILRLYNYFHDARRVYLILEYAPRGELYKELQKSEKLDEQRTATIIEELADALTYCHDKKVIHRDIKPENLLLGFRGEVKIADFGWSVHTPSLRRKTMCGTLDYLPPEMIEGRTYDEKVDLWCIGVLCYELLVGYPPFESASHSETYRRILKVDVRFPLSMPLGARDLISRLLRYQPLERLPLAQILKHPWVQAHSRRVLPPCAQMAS

[15] = target: T4, Aurora kinase C (Homo sapiens); settings: at 1 µM
[16] = target: Serine/threonine-protein kinase 10 (Homo sapiens) (UniProt O94804); settings: at 0.1 µM
[17] = target: Serine/threonine-protein kinase 10 (Homo sapiens) (UniProt O94804); settings: at 1 µM
[18] = target: T5, Mitogen-activated protein kinase kinase kinase kinase 2 (Homo sapiens) (UniProt Q12851); settings: at 0.1 µM
T5 sequence (whole entry): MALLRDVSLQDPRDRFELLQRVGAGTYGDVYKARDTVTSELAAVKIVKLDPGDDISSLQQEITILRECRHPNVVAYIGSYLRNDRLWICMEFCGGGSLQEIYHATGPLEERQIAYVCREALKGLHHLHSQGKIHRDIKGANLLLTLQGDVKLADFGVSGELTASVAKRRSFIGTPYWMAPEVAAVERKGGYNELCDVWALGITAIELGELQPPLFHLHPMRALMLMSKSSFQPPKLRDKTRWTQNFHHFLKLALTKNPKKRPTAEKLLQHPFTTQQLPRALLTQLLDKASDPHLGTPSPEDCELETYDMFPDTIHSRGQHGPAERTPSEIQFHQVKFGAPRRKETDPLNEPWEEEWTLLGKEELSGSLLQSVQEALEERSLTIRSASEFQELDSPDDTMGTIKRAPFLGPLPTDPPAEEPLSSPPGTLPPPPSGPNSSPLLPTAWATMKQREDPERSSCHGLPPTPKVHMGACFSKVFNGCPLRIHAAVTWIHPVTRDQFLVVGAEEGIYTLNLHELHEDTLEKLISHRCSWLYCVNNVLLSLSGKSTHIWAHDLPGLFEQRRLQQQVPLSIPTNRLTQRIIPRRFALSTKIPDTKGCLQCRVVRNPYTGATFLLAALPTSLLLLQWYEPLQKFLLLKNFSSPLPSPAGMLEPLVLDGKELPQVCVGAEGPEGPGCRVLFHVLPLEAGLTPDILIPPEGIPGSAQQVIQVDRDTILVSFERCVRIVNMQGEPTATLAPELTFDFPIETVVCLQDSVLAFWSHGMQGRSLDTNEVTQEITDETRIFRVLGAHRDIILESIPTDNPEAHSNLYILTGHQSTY

[19] = target: T5, Mitogen-activated protein kinase kinase kinase kinase 2 (Homo sapiens); settings: at 1 µM
[20] = target: Mitogen-activated protein kinase kinase kinase kinase 4 (Homo sapiens) (UniProt O95819); settings: at 0.1 µM
Mitogen-activated protein kinase kinase kinase kinase 4 (Homo sapiens), sequence (O95819 2-1239 limits assumed): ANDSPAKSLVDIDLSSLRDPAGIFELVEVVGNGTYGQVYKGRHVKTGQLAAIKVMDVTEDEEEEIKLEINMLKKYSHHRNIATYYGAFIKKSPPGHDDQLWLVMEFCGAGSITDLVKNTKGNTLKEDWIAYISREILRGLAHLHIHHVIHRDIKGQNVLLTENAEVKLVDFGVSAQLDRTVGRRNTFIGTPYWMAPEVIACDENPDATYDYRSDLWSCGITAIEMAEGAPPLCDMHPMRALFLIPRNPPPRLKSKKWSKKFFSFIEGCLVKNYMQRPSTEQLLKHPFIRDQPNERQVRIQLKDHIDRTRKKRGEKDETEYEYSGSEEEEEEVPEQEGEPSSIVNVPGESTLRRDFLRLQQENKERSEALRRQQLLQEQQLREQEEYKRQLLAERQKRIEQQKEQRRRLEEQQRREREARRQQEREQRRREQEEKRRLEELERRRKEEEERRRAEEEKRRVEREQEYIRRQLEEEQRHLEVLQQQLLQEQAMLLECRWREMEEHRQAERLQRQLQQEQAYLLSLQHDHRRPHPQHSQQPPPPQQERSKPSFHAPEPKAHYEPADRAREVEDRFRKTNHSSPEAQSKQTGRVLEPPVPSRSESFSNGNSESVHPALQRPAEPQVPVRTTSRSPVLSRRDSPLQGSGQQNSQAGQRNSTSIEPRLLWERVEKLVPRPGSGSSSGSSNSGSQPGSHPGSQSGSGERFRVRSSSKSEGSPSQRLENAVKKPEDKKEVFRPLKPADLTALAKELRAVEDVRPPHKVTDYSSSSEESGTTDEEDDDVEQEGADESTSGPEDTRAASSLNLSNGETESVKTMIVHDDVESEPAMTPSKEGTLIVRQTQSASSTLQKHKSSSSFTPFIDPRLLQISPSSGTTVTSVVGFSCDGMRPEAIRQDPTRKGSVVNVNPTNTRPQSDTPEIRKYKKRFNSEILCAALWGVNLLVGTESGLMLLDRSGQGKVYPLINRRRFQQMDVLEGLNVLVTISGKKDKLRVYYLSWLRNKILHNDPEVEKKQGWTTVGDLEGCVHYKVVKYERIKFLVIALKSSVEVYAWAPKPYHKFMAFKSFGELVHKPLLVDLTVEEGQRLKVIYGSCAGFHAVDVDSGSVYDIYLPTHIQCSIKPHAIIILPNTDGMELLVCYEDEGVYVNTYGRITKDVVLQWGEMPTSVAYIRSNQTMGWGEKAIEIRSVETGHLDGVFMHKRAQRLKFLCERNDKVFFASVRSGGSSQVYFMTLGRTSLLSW

Serine/threonine-protein kinase 10 (Homo sapiens), sequence (O94804 whole entry, looked up): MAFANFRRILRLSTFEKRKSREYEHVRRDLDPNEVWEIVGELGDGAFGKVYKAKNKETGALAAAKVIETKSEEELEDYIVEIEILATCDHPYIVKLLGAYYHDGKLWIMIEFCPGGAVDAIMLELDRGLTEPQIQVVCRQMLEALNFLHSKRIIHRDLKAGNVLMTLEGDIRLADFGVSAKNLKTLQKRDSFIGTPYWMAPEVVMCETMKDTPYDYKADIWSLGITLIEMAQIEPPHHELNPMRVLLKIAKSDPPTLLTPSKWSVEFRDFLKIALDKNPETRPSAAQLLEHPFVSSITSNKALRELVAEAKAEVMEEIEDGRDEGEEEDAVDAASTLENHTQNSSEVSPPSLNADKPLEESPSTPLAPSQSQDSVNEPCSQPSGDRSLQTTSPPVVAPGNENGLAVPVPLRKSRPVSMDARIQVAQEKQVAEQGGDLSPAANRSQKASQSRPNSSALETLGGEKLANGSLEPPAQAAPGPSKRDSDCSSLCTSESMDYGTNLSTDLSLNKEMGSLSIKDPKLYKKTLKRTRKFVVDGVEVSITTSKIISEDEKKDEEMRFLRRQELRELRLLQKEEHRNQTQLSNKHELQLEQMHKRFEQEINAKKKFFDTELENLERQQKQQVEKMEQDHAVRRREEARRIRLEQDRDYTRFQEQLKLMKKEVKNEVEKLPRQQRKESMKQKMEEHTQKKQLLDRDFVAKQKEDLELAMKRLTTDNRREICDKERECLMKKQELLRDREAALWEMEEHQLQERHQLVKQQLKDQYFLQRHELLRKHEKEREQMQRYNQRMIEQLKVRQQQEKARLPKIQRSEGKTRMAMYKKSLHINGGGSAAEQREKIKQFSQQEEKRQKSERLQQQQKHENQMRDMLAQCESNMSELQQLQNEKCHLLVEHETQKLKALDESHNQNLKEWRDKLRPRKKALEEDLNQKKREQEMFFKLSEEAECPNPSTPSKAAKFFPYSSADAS
High affinity nerve growth factor receptor (Homo sapiens), sequence (P04629 33-796 limits assumed): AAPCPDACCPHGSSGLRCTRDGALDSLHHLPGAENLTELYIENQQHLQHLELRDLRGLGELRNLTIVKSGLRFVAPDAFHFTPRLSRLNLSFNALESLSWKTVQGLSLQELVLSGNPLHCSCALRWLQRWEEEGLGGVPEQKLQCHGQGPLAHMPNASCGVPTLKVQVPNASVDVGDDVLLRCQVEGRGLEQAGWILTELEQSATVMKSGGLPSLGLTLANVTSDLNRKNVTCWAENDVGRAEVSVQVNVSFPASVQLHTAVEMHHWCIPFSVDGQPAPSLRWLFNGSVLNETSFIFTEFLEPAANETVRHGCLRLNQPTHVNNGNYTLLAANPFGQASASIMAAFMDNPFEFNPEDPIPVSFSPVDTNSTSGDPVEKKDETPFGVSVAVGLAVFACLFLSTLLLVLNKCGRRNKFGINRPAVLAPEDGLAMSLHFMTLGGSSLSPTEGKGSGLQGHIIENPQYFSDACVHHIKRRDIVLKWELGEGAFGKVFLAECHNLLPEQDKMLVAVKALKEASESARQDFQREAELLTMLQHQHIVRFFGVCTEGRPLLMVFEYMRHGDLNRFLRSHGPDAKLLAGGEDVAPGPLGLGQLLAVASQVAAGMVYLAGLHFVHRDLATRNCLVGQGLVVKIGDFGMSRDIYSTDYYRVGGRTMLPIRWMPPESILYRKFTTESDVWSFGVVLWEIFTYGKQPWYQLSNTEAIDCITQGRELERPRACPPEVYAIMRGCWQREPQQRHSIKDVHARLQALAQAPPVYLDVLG
BDNF/NT-3 growth factors receptor (Homo sapiens), sequence (Q16620 32-822 limits assumed): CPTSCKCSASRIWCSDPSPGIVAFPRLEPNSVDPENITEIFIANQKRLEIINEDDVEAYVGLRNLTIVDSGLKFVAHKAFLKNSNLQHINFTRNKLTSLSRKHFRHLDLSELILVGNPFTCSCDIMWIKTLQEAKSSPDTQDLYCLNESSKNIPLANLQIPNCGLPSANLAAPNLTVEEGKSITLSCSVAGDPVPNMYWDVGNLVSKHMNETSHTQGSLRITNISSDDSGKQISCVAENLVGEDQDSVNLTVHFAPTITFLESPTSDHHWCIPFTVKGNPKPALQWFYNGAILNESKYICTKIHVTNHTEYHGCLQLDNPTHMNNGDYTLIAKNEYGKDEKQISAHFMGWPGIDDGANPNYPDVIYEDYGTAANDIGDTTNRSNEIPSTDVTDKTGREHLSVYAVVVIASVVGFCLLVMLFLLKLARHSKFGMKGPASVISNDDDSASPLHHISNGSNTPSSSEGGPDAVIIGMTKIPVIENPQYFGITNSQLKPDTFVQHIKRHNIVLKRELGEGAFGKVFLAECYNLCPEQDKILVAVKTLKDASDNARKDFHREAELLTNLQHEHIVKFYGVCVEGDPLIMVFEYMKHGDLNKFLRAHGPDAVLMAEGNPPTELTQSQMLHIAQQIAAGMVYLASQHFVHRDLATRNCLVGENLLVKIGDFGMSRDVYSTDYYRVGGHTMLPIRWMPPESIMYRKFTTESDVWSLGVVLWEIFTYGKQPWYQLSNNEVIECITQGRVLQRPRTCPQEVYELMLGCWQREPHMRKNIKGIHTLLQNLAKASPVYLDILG
NT-3 growth factor receptor (Homo sapiens), sequence (Q16288 32-839 limits assumed): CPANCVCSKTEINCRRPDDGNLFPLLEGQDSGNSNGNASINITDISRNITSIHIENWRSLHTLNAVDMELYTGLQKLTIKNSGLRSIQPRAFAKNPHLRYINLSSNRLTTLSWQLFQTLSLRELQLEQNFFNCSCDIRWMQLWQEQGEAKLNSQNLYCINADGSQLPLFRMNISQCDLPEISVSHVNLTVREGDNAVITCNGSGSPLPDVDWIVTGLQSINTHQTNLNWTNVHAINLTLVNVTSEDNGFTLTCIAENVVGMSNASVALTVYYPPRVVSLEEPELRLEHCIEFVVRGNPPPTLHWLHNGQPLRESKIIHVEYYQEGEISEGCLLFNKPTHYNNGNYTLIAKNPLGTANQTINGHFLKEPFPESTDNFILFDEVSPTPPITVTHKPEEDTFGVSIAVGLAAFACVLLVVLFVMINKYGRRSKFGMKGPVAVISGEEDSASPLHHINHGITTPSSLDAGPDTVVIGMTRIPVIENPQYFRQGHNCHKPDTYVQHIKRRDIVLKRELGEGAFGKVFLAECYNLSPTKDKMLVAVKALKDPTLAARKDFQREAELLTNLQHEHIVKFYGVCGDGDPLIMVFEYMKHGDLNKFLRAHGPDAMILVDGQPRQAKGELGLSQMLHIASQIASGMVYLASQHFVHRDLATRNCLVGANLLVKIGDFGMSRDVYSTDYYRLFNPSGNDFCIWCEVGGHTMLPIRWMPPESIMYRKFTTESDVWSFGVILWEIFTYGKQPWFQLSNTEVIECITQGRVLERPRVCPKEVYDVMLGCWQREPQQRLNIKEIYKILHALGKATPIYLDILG
Aurora kinase B (Homo sapiens), sequence (Q96GD4 whole entry): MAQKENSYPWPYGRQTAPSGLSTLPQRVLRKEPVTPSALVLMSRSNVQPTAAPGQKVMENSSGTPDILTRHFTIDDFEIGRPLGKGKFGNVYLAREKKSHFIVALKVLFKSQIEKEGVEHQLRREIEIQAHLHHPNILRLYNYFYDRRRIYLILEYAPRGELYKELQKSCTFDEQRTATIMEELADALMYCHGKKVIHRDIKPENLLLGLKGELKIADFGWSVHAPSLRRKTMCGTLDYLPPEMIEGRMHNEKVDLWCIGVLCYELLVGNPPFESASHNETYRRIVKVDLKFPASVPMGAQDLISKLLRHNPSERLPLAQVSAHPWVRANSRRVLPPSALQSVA

Row | SMILES | inhibition [1] [%] | inhibition [2] [%] | inhibition [3] [%] | inhibition [4] [%] | inhibition [5] [%] | inhibition [6] [%] | inhibition [7] [%] | inhibition [8] [%] | inhibition [9] [%] | inhibition [10] [%] | inhibition [11] [%] | inhibition [12] [%] | inhibition [13] [%] | inhibition [14] [%] | inhibition [15] [%] | inhibition [16] [%] | inhibition [17] [%] | inhibition [18] [%] | inhibition [19] [%] | inhibition [20] [%]
1 | CC(C)(CO)CNC(=O)c1ccc2c(c1)/C(=N/Nc1ccc(S(N)(=O)=O)cc1)C(=O)N2 | 15.6 | 3.35 | 31.2 | 6.89 | 41.5 | -0.15 | 3.21 | -1.38 | 79.2 | 11.9 | 56.2 | 0.26 | 21 | 3.09 | 43 | -1.79 | 4.55 | 0.92 | 3.15 | 0.68
2 | COc1ccc2c(-c3ccnc(Nc4cccc(OC(F)(F)F)c4)n3)cnn2n1 | 11.1 | 2.97 | 7.33 | 2.73 | 12.3 | 2.09 | 5.53 | -3.37 | 17.1 | 0.72 | 33.9 | 5.14 | 28.8 | 2.02 | 56.9 | 4.75 | 10.6 | 0.05 | 5.46 | 4.63
3 | Fc1ccc(-c2cc(-c3c[nH]nc3-c3ccccn3)ccn2)cc1 | 0.04 | 4.04 | 4.77 | 4.06 | 3.45 | 3.64 | 2.28 | -1.71 | 9.65 | 3.15 | 4.79 | 2.48 | 5.17 | -0.57 | -4.87 | 6.15 | 11.2 | -0.05 | 1.6 | 13.7
4 | CC(C)COC(=O)c1ccc2c(c1)/C(=C/Nc1ccc(S(N)(=O)=O)cc1)C(=O)N2 | 30.4 | 6.02 | 40.2 | 8.8 | 48.5 | 1.73 | 4.75 | 3.35 | 70.1 | 3.84 | 61 | 6.97 | 48 | 4.05 | 82.9 | -1.08 | 12.6 | 2.95 | 14.3 | 14.5
5 | CCn1c(-c2nonc2N)nc2ccccc21 | 2.11 | 1.05 | -0.82 | 0.03 | 0.89 | 3.75 | 6.72 | -1.66 | 7.51 | 2.42 | 7.95 | 0.55 | 5.64 | -0.58 | 11.2 | 2.59 | 6.5 | 0.98 | 3.67 | 4.69
